Results on 37 molecules are retold here after ChEMBL document CHEMBL1157539, “Thousands of chemical starting points for antimalarial lead identification” (Nature, 2010).

In general, Inhibition refers to the share of the control response that was lost under treatment.

One experiment deals with Plasmodium falciparum. Nature of the experiment: GSK_TCMDC: Inhibition of Plasmodium falciparum 3D7 in whole red blood cells, using parasite LDH activity as an index of growth. Test compounds present at 2uM. It counts as functional.
Regarding `CCCCCCc1cc2cc(-c3nc(-c4ccc(OC)cc4)cs3)c(=O)oc2cc1O`, the Inhibition is on record as 97%.

With `CN(C)CC(O)C(c1ccccc1)c1cccc(Br)c1.Cl` (configuration not stated), the Inhibition is on record as 98%. `CC(C)c1nc2c(N)nc(N)nc2nc1N` gave an Inhibition of 84%.

The molecule `Cc1cc2nc(N/C(N)=N/C(=O)NC3CCCCC3)nc(C)c2cc1C` gave an Inhibition of 94%.

The test system of the next experiment is Plasmodium falciparum. The experiment in a line: GSK_TCMDC: Inhibition of Plasmodium falciparum Dd2 in whole red blood cells, using parasite LDH activity as an index of growth. Test compounds present at 2uM. It counts as functional.
`CCn1c(C(C)C)cc2c3c(N)nc(N)nc3ccc21` showed an Inhibition of 0%. `CCCCCCn1c(Sc2ccc(C#N)c([N+](=O)[O-])c2)nnc1-c1ccc(Cl)cc1` came in with an Inhibition of 48%. On to `O=C(Nc1cccc([N+](=O)[O-])c1)Nc1ccc(Cl)c(C(F)(F)F)c1`, for which the Inhibition is on record as 87%. In turn, `CC(Sc1nnc(-c2cccs2)[nH]1)C(=O)c1c[nH]c2ccccc12` (configuration not stated) registered an Inhibition of 58%.

`O=C(Nc1ccc(-c2ccccc2)cc1)Nc1cccc(Cn2nc(Cl)c(N3CCCNCC3)cc2=O)c1.O=C(O)C(F)(F)F`: the Inhibition came to 37%. On the same count and under the same terms, as for `Cc1cccc(-c2nc3cc(NC(=O)c4ccc([N+](=O)[O-])o4)ccc3o2)c1`, the figure is 73%. Same read-out and setting: as for `CCNc1cc(C(=O)N[C@@H](Cc2cccc(F)c2)[C@H](O)CNC(C)CCCC(C)C)cc(N2CCCCS2(=O)=O)c1.Cl` (some centres not stated), the figure is 97%.

Consider `CNCCCn1c(N(C)C)nc2cc(-n3cnc4cc(-c5ccc(Cl)cc5)sc4c3=O)ccc21.O=C(O)C(F)(F)F`, for which the Inhibition is recorded as 27%.

As for `COc1ccc2ccccc2c1CCCCN1CCN(CC(c2ccc(F)cc2)N2CCC2)CC1.O=C(O)C(F)(F)F` (configuration not stated), the Inhibition was 51%. In the case of `Cc1cccc2nc(-c3cccc(-c4ccc(CNCc5ccccc5)cc4)c3)[nH]c12.O=C(O)C(F)(F)F`, the Inhibition stood at 100%. For `COc1cc(C)nc2ccc(NC(=O)COCC(=O)Nc3ccc4nc(C)cc(OC)c4c3)cc12`, the Inhibition stood at 41%.

`Cc1cccc2nc(-c3cccc(-c4ccc(CN5CCCC5CN)cc4)c3)[nH]c12.O=C(O)C(F)(F)F` (configuration not stated) came in with an Inhibition of 47%. The molecule `COc1cc(SC)c(Br)cc1-c1nc2ccncc2[nH]1` showed an Inhibition of 9%. For `Fc1ccc2[nH]c3c(NCCN4CCCCC4)ncnc3c2c1`, the Inhibition worked out at 44%. Same read-out and setting: as for `Cl.N#Cc1cccc(-c2cccc(C(=O)NC3CCC(CCN4CCc5ccc(C#N)cc5CC4)CC3)c2)c1` (configuration not stated), the figure is 57%; as for `Cc1cccc2nc(-c3ccc(-c4ccc(NC(=O)Nc5ccsc5)cc4)s3)[nH]c12`, 88%; as for `C=Cc1cc(NC(=O)N2CCc3cc(OC)c(C(F)(F)F)cc32)cc(-c2cccnc2)c1`, 20%. Same read-out and setting: as for `COc1ccc2ncc(F)c([C@H](O)CN3CCC(NCc4ccc5c(c4)OCCO5)CC3)c2c1.Cl`, the figure is 99%; as for `O=C(Nc1ccc(N2CCN(Cc3cccc(F)c3)CC2)cc1)c1cccs1.O=C(O)C(F)(F)F`, 92%. `COc1cc2nc(N3CCC(CNC(=O)/C=C/c4ccccc4F)CC3)nc(N)c2cc1OC.Cl` displayed an Inhibition of 88%. In turn, `Brc1ccc(Nc2ccnc3cc(-c4nccs4)ccc23)cc1Oc1ccnc2cc(-c3nccs3)ccc12` came in with an Inhibition of 83%.

The molecule `COc1ccc(NC(=O)c2c(NC(=O)c3cccs3)sc3c2CCCC3)cc1` had an Inhibition of 4%.

In turn, `COc1ccc2nccc([C@@H](O)CN3CCC(NC(=O)/C=C/c4cccc(-c5ccccc5)c4)CC3)c2c1` had an Inhibition of 83%. For `COc1cc2c(cc1CCNCCCCNCCc1cc3c(cc1OC)CCCC3)CCCC2.CS(=O)(=O)O`, the Inhibition came out at 36%. On the same count and under the same terms, as for `CCCNc1nc(Nc2ccccc2C)nc2ccccc12`, the figure is 64%; as for `O=C(Cc1cccc(Cl)c1)Nc1cccc(-c2c[nH]c3nc(Nc4ccccc4)ncc23)c1.O=C(O)C(F)(F)F`, 70%.

With `CCC(C)OC(=O)C1=C(C)NC2=C(C(=O)CC(c3ccc(OC)c(OC)c3)C2)C1c1ccc(C)o1` (configuration not stated), the Inhibition is listed as 82%. Same read-out and setting: as for `NCc1cccc(-c2ccc3ccnc(N)c3c2)c1`, the figure is 96%. Turning to `Cc1noc(-c2ccccc2)c1NC(=O)N1CCN(CCCCCCNC(=O)/C=C/c2ccc(Cl)c(Cl)c2)CC1`, the Inhibition amounted to 1%. `COc1ccccc1C1CCN(C2CCC(NC(=O)c3ccc4[nH]c(-c5ccc(C)cc5)nc4c3)CC2)CC1` (configuration not stated): the Inhibition is 100%.

Consider `Cc1nc2c(Nc3nc(-c4ccncc4)cs3)ncnc2n1-c1ccccc1Cl`, for which the Inhibition is reported as 96%. `CCN(CC)CCN(Cc1ccc(-c2ccc(C(F)(F)F)s2)cc1)C(=O)Cn1c(CCc2cccc(F)c2F)nc(=O)c2ccccc21.O=C(O)C(O)C(O)C(=O)O`: the Inhibition is given as 31%. `CN(C)S(=O)(=O)c1ccc(N2C(=O)C3C(C2=O)C2(c4ccccc4)C(=O)C3(c3ccccc3)C(c3ccccc3)=C2c2ccccc2)cc1` (configuration not stated): the Inhibition is 63%.
